Results published in PubChem BioAssay AID751 (NMMLSC, 2007).
Screen size: about 24,000 compounds; about 40 (0.2%) were called active.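 Rule for the calls: active = inhibition of disassembly above about 33% (limit read from the data); inconclusive = likely self-fluorescent, control bead median signal at least 40; inactive = the rest.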 This excerpt belongs to a sample that is enriched for actives.

Each compound was assayed on 26S proteasome (yeast, GFP-tagged, ATP-dependent disassembly) (assay: blockers of yeast 26S proteasome breakdown – biochemical, bead-based flow cytometry, GFP-tagged proteasome, primary screen (AID 751;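 note: plate controls were ATP control with full disassembly for no effect and ATP-gamma-S intact proteasomes for full effect; higher percent means more bead fluorescence retained so stronger block of disassembly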)). Settings: anti-FLAG beads, hits give high values, concentration not given here.

| Compound | inhibition of disassembly |
| --- | --- |
| CC(=O)NCC(=O)N(C)C(C(=O)Nc1ccc2c(c1)OCCO2)c1ccccc1 (stereo unspecified) | 2.08% (inactive) |
| O=C(O)c1ccc(NC(=O)c2cccs2)cc1 | -9.2% (inactive) |
| CCOC(=O)Cn1c(=O)oc2cc(S(=O)(=O)NCC3CCCO3)ccc21 (stereo unspecified) | -1.43% (inactive) |
| Nc1nonc1-c1nc2ccccc2n1CCC(=O)O | 1.19% (inactive) |
| CCC(C(=O)Nc1ncccn1)(C(F)(F)F)C(F)(F)F | -0.33% (inactive) |
| CCCCOC(=O)Nc1nccs1 | 0.85% (inactive) |
| CCOCCc1c(O)nc(SCC(=O)NCc2ccco2)[nH]c1=O | -2.18% (inactive) |
| Cc1nc2ncnn2c(C)c1CCC(=O)N1CCN(C(=O)c2ccco2)CC1 | -0.22% (inactive) |
| O=C(c1cc(-c2ccccc2O)on1)N1CCCC1 | 3.8% (inactive) |
| O=c1c2[nH]c3ccc(Cl)cc3c2ncn1Cc1ccccn1 | -0.64% (inactive) |
| COc1ccccc1NC(=O)CN1CCN(S(=O)(=O)c2ccc(Br)cc2)CC1 | -0.52% (inactive) |
| COc1ccccc1N1CCN(c2nc3ccccc3n3nnnc23)CC1 | 22.2% (inactive) |
| COc1ccc(CC(=O)Nc2c3c(nn2-c2cccc(Cl)c2)CS(=O)C3)cc1 (stereo unspecified) | -0.575% (inactive) |
| COc1ccc(CCNC(=O)c2ccc3c(c2)NC(=O)C(N2CCOCC2)S3)cc1OC (stereo unspecified) | 7.35% (inactive) |
| CC1CCC(NC(=O)c2ccc(N3CCCC3=O)cc2)CC1 (stereo unspecified) | 5.08% (inactive) |
| C#CCN1C(=O)C(O)(CC(=O)c2cc(OC)ccc2OC)c2ccccc21 (stereo unspecified) | -0.27% (inactive) |
| O=C(Nc1nc2ccc(S(=O)(=O)N3CCCC3)cc2s1)C1CCCO1 (stereo unspecified) | -0.99% (inactive) |
| Cc1noc(/C=C/N(C)C)c1S(=O)(=O)N1CCCC(C(=O)NCc2ccco2)C1 (stereo unspecified) | -7.75% (inactive) |
| Cc1ccc(C(c2sc3nc(C)nn3c2O)N2CCN(c3ccc(F)cc3)CC2)cc1 (stereo unspecified) | -0.24% (inactive) |
| COc1ccccc1-c1nc(C(F)(F)F)c(OC)o1 | -0.84% (inactive) |
| COc1ccc2oc(=O)c(C(=O)N3CCN(c4ccccc4F)CC3)cc2c1 | -0.83% (inactive) |
| Cc1ccc(S(=O)(=O)N(C)CC(=O)NC2CCCC2)cc1 | 1.94% (inactive) |
| CC(=O)Nc1ccc(S(=O)(=O)N2CCC(N(C)CCC(C)C)CC2)cc1 | 0.37% (inactive) |
| COc1cc(C2C(C(=O)Nc3ccccc3OC)=C(C)Nc3ncnn32)ccc1O (stereo unspecified) | -1.23% (inactive) |

| Compound | inhibition of disassembly |
| --- | --- |
| CC(=O)NC1CC2CCCC(C1)N2CC(=O)Nc1ccccc1 (stereo unspecified) | -0.95% (inactive) |
| COc1ccc(CN2CN(C(C)C)CSC2=S)cc1 | -0.35% (inactive) |
| COc1ccccc1C(=O)NCCn1cc(SCC(=O)NCc2ccco2)c2ccccc21 | 0.52% (inactive) |
| COc1cc(C(O)c2nc3ccccc3n2C)cc(OC)c1OC (stereo unspecified) | 1.95% (inactive) |
| COc1cccc(N2C(=O)C3CCCN3C2c2ccc(F)cc2)c1 (stereo unspecified) | 137% (active) |
| CCOC(=O)c1c(C)oc2ccc(OCC(=O)N(CC)CC)cc12 | 0.35% (inactive) |
| COCCCN(C(=O)Cn1ncc2c(=O)oc3ccc(C)cc3c21)C(C)c1ccncc1 (stereo unspecified) | -1.07% (inactive) |
| CCCn1nnc2sc3c(c2c1=O)CCC(C)C3 (stereo unspecified) | -0.93% (inactive) |
| O=C(Cc1nn[nH]n1)NCCC1=CCCCC1 | 3.56% (inactive) |
| CCOC(=O)N1CCN(C(=O)c2n[nH]c(=O)c3ccccc23)CC1 | -0.81% (inactive) |
| CCCCC(=O)Nc1cc(C)c2c(=O)oc3ccccc3c2n1 | -3.04% (inactive) |
| CCOc1ccc(OCC)c(NC(=O)C(NS(=O)(=O)c2ccc3c(c2)oc(=O)n3C)C(C)C)c1 (stereo unspecified) | -0.66% (inactive) |
| COc1ccc(CN(C(=O)c2cccs2)c2nccs2)cc1OC | 0.76% (inactive) |
| CCOc1cc2[nH]c(=S)n(CCCN3CCCC3=O)c(=O)c2cc1OCC | -0.66% (inactive) |
| O=C(COc1ccccc1F)NC1CC1 | -1.13% (inactive) |
| Cc1c2cnn(-c3ccccc3)c(=O)c2c(C)n1CCCC(=O)N1CCN(C)CC1 | 0.62% (inactive) |
| COc1ccc(S(=O)(=O)NC2(C(F)(F)F)N=C3SCCN3C2=O)cc1 (stereo unspecified) | 0.29% (inactive) |
| Cc1cc(C)c(C)c(S(=O)(=O)Nc2ccc(O)cc2)c1C | 0.6% (inactive) |
| Cc1ccc(-n2ncc3c(=O)[nH]cnc32)c(C)c1 | -2.48% (inactive) |
| CCN(c1ccc2c(c1)OCO2)S(=O)(=O)c1cc(Br)cc2c1N(C(=O)C1CC1)CC2 | 28.9% (active) |
| O=C1CC(c2cccc(Br)c2)C2=C(CCCC2=O)N1 (stereo unspecified) | 2.93% (inactive) |
| O=S(=O)(NCc1ccccc1Cl)c1cnc[nH]1 | 1.99% (inactive) |
| CCC1Oc2ccc(Cl)cc2N(CC(=O)O)C1=O (stereo unspecified) | -0.77% (inactive) |
| O=C(NCCCN1CCN(Cc2ccccc2)CC1)C1CCN(S(=O)(=O)N2CCCC2)CC1 | -1.86% (inactive) |

| Compound | inhibition of disassembly |
| --- | --- |
| Cc1cccc2c1N(CC(=O)OC(C)C)C(=O)C2=O | 1.8% (inactive) |
| Cc1c2cn[nH]c(=O)c2c(C)n1Cc1ccc(F)cc1 | 2.63% (inactive) |
| Cc1ccccc1N1CC(c2nc3ccccc3[nH]2)CC1=O (stereo unspecified) | 2.43% (inactive) |
| CCCn1c(C(O)c2ccc(OCC)cc2)nc2ccccc21 (stereo unspecified) | 0.49% (inactive) |
| C=CCOc1ccc(C2/C(=C(\O)c3c(C)[nH]c(C(=O)OC)c3C)C(=O)C(=O)N2CCN(C)C)cc1 (stereo unspecified) | -2.37% (inactive) |
| COc1ccc(N2C(=O)C3CCCN3C2c2cc(OC)c(OC)cc2OC)cc1 (stereo unspecified) | 1.25% (inactive) |
| CCOc1cc(S(=O)(=O)NCc2ccc3c(c2)OCO3)ccc1F | -0.11% (inactive) |
| C=CCn1c(COc2ccccc2F)nnc1SCC(=O)N1CC(=O)Nc2ccccc21 | -0.82% (inactive) |
| O=C(c1ccc2c(c1)N(Cc1ccc(F)cc1)C(=O)CS2)N1CCOCC1 | 3.05% (inactive) |
| CCCNC(=O)Nc1ccccc1C(=O)Nc1ccc(OC)cc1 | 0.82% (inactive) |
| COc1ccc(C2C3=C(OC(C)=O)c4ccccc4C3=Nc3c2c(=O)n(C)c(=O)n3C)cc1 (stereo unspecified) | -0.28% (inactive) |
| CCOC(=O)CN1CC23C=CC(O2)C(C(=O)Nc2ccc(F)cc2)C3C1=O (stereo unspecified) | 0.62% (inactive) |
| Cc1ncn(C23CC4CC(CC(O)(C4)C2)C3)n1 | -1.21% (inactive) |
| Nc1nonc1C(=O)NCCc1ccccc1 | -0.31% (inactive) |
| CCCCNC(=O)c1c[nH]c2ccc(S(=O)(=O)Nc3ccc(OCC)cc3)cc2c1=O | 0.53% (inactive) |
| COc1ccc(OC)c(N=Cc2c(O)[nH]c3ccccc23)c1 | 25.8% (inactive) |
| CC(C)CNS(=O)(=O)c1ccc(OCC(=O)Nc2ccc3c(c2)OCO3)c(Cl)c1 | 0.65% (inactive) |
| CN(Cc1ccccc1)C(=O)CCNC(=O)Cn1cnc2ccccc2c1=O | -0.53% (inactive) |
| CC12COC3(C(=O)Nc4ccc(Cl)cn4)CC1CCC32C (stereo unspecified) | 0.35% (inactive) |
| COCCn1c(CN(Cc2ccccc2)Cc2ccccc2)nc2c1c(=O)n(C)c(=O)n2C | 0.04% (inactive) |
| Cc1c(C(=O)N2CC(C)OC(C)C2)sc2nc(-c3ccccc3)cn12 (stereo unspecified) | 0.65% (inactive) |
| CN(C)CCCNC(=O)c1ccc2[nH]c3ccccc3c2c1 | -0.71% (inactive) |
| CN1C(=O)c2ccccc2C(C(=O)NCCCN2CCCC2)C1c1c[nH]c2ccccc12 (stereo unspecified) | 1.77% (inactive) |
| Cc1ccc(NC(=O)C2CC(c3ccc(F)cc3)=NO2)cc1 (stereo unspecified) | 0.38% (inactive) |

| Compound | inhibition of disassembly |
| --- | --- |
| COc1ccc(OC)c(NC(=O)CC(Cc2ccccc2OC)C(=O)O)c1 (stereo unspecified) | -1.04% (inactive) |
| Cc1nnc(SCCCn2c(N3CCCCC3)nc3c2c(=O)[nH]c(=O)n3C)s1 | -3.02% (inactive) |
| Cc1nc2sc(C(c3ccco3)N3CCC4(CC3)OCCO4)c(O)n2n1 (stereo unspecified) | -1.33% (inactive) |
| Cc1cc(Nc2cccc(C)c2C)n2ncnc2n1 | 1.4% (inactive) |
| Cn1c(COc2ccc(Cl)cc2)nc2ccccc2c1=O | -1.78% (inactive) |
| CCOC(=O)N1CCC(NC(=O)CN2C(=O)COc3ccc(C(C)(C)C)cc32)CC1 | -0.61% (inactive) |
| COC(=O)C1C(=O)c2c([nH]c(C(=O)OCCSC)c2C)CC1C (stereo unspecified) | -0.89% (inactive) |
| CC1C=CCC2C(=O)N(c3cccc(C(=O)N4CCCCCC4)c3)C(=O)C12 (stereo unspecified) | -0.22% (inactive) |
| COc1ccc2c(c1)CCc1c(C(=O)N3CCCC3)noc1-2 | -0.25% (inactive) |
| O=C(c1ccccc1)c1ccc2nc(N3CCCCC3)c3nncn3c2c1 | 3.43% (inactive) |
| CC(=O)Nc1cc2ccc(OC(C)=O)cc2oc1=O | 0.02% (inactive) |
| Cc1oc(-c2cccc(Cl)c2)[n+]([O-])c1C | -1.38% (inactive) |
| CNC(=O)c1ccc2nc(NC(C)=O)sc2c1 | 3.41% (inactive) |
| CCN(CC)S(=O)(=O)c1ccc(NC(=O)CN(c2cccc(F)c2)S(C)(=O)=O)cc1 | 2.21% (inactive) |
| CCc1nnc(NC(=O)CCC(=O)O)s1 | -0.71% (inactive) |
| CCOC(=O)C1CCN(C(=O)c2oc3ccc(S(=O)(=O)N4CCCCCC4)cc3c2C)CC1 | 0.89% (inactive) |
| COc1cccc(NC(=O)Cn2cnc3sc(C)c(S(=O)(=O)N4CCN(C)CC4)c3c2=O)c1 | -0.73% (inactive) |
| CC(=O)Nc1nonc1-c1nc2ccccc2n1Cc1ccccn1 | 5.18% (inactive) |
| CCCn1cc(SCC(N)=O)c2ccccc21 | -0.93% (inactive) |
| CCOC(=O)C1CCCN(C(=O)Cn2ncc3c(=O)oc4ccc(C)cc4c32)C1 (stereo unspecified) | -1.55% (inactive) |
| O=C(NC1(C(F)(F)F)N=C2SCCN2C1=O)c1ccco1 (stereo unspecified) | 1.38% (inactive) |
| O=C1c2cccnc2C(=O)N1Cc1cccs1 | -1.73% (inactive) |
| Cc1ccc(C2CC(c3cccc(Br)c3)n3nc(N)nc3N2)cc1 (stereo unspecified) | 0.65% (inactive) |
| Cn1cccc1Cc1nnc(SCC(=O)NCc2ccc3c(c2)OCO3)n1CCc1ccccc1 | 1.04% (inactive) |
